Source: PubChem (National Center for Advancing Translational Sciences (NCATS))
VP16 counter: inhibits Gal4-VP16 luciferase reporter, ROR gamma counter-screen; AID 2546; Drosophila S2 Gal4-VP16 UAS-luciferase, luminescence, 20 h; Potency, µM (doses to about 53.6 µM), without a hit: top-dose activity, negative = inhibition, hits mostly inhibitors; 310,000 tested, 3.5% active;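 note: Gal4-VP16 expression switched on by copper sulfate through the metallothionein promoter; potency is the fitted concentration of half-maximal effect; nearly all actives have a fitted effect of over 50% in size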
IL1B secr inh: inhibitors of inflammasome signaling (IL-1 beta secretion); 360,000 tested, 4.7% active; activity change, % at 57.5 µM; THP-1 LPS/ATP IL-1B secretion, AlphaLISA, 16 h; stronger effect = lower value; in the data active = activity change below about -50%; inconclusive = mostly about -30% to -49%
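THP-1 cells pretreated 1 hr with compounds (up to 57.5 uM final), then stimulated with LPS (250 ng/mL final) plus ATP (1.25 mM final); secreted IL-1B measured by AlphaLISA after 16 hr, decreased signal indicating inhibition.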
LDHA block: blocks human lactate dehydrogenase A. P00338. purified LDHA, NADH/diaphorase-resazurin fluorescence; stronger effect = lower value. activity change, % (values are at about 110 or 230 µM). 480,000 tested, 0.15% active. AID 1347041; in the data active = activity change below about -30%; inconclusive = mostly about -25% to -30%;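 note: plate controls were DMSO wells for no effect and wells without enzyme for full effect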
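Remaining NADH was detected by diaphorase (0.133 mg/mL) converting 37 µM resazurin to fluorescent resorufin, read at 0 and 20 minutes. The preceding 5-minute room-temperature reaction used 2 nM LDHA, 0.2 mM sodium pyruvate and 0.06 mM NADH at pH 7.4.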
TDP1 cell CPT: growth inhibition of DT40 Tdp1-/-;hTDP1 cells with camptothecin (screen for TDP1 inhibitors); chicken DT40 Tdp1-/-;hTDP1 cells + 20 nM CPT, ATP luminescence, 48 h; Potency, µM (top dose mostly 46.2 µM), without a hit: at the highest dose activity change, negative = growth inhibition, hits mostly inhibitors; 420,000 tested, 12% active; AID 686979; note: potency is the fitted concentration of half-maximal effect; nearly all actives have a fitted effect of over 55% in size
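Chicken DT40 Tdp1-/- cells complemented with human TDP1, 400 cells/well, exposed to compounds plus 20 nM camptothecin for at least 48 h at 37 C; viability read as ATP content by CellTiter-Glo luminescence.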
DT40 TDP1 no CPT: qHTS for Inhibitors of human tyrosyl-DNA phosphodiesterase 1 (TDP1): qHTS in cells in absence of CPT; AID 686978, 2013; Potency, µM (top dose mostly 46.2 µM), for the others: at the top dose activity change, negative = growth inhibition, most hits filed as inhibitors; DT40 Tdp1-/- hTDP1 cells, no CPT, ATP luminescence, 48 h; 420,000 tested, 15% active; note: potency is the fitted concentration of half-maximal effect; nearly all actives have a fitted effect of over 55% in size
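Growth of hTDP1-complemented DT40 Tdp1-knockout cells is measured by ATP luminescence after at least 48 hr compound exposure at 37 °C, with DMSO substituting for the 20 nM CPT used in the parallel screen.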
RORg inh: ROR gamma (mouse) transcription inhibition. P51450. Drosophila S2 Gal4-RORgamma UAS-luciferase reporter, 20 h. Potency, µM (highest dose often 53.6 µM), inactives show at the highest dose activity change, negative = inhibition, most hits filed as inhibitors. 310,000 tested, 5.4% active; note: potency is the fitted concentration of half-maximal effect; nearly all actives have a fitted effect of over 60% in size
Target sequence (P51450 whole entry, looked up, the tested form may be a part): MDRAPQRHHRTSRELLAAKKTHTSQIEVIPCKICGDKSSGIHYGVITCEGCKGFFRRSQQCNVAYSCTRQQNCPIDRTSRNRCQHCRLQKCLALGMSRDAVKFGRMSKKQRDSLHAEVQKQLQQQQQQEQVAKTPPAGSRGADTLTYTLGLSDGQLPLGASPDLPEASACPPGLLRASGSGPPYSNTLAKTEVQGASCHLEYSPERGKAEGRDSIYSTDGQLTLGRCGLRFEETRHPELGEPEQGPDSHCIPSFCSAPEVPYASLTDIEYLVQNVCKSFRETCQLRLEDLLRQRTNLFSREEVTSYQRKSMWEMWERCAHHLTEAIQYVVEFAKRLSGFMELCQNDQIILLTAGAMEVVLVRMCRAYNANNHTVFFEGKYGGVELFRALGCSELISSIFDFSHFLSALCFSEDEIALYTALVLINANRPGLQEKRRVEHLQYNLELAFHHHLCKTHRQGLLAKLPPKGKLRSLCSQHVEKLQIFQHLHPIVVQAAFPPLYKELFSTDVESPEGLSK
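Stably transfected Drosophila Schneider cells are the test system, with ROR gamma fused to Gal4 and luciferase under UAS control; luminescence is read after 20 hr of 700 uM copper sulfate induction at ambient temperature.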
The depositor's hits bear a star; ? = inconclusive; / = no result given; ! = repeats disagree; [ ] = dose if it differs, or a comment. Only some compounds are listed: those with a hit (about 18% of all), similar ones and a draw of the others. Unless noted, calls come from the whole dose curve; as a rule, active = well fitted curve in the direction sought with a large enough effect; inconclusive = small, poorly fitted or top-dose-only effect, or another doubt; inactive = no such curve, though single readings can be large; an effect the other way counts as inactive or inconclusive. Unless noted, % is set by controls: 0 for no effect and ±100 for the full control effect.

SMILES	VP16 counter	IL1B secr inh	LDHA block	TDP1 cell CPT	DT40 TDP1 no CPT	RORg inh
O=C(NC1CCCCC1)C(c1ccc(F)cc1)N(Cc1ccco1)C(=O)c1ccccn1 (configuration not stated)	9.1%	-8.1	-4.6	0.82µM*	-24.5%	9.8%
C=CCn1c(NCc2ccccc2OC)nc2ccccc21	-9.5%	-13.2	-1.0	-26.4%	?	?
Cc1ccc(NS(=O)(=O)c2ccc3c(c2)CCN3C(=O)C2CC2)c(C)c1	/	/	-2.3	?	20.6µM*	/
Cc1ccc(S(=O)(=O)N2CCC(=O)N(C(COC(=O)Nc3ccccc3)Cc3ccccc3)CC2)cc1 (configuration not stated)	11.4%[40.7 µM]	0.0	-1.1	20.6µM*	?	54.9%[40.7 µM]
CC(C)c1nc2oc3c(N(C)CCO)ncnc3c2c2c1CCC2	-2.2%	-12.8	3.8	?	?	-3.0%
Cc1cc2nc(-c3ccc(C#N)cc3)c(Cc3ccsc3)n2c(C)c1Br	/	4.4	4.5	16.4µM*	16.4µM*	/
CCOC(=O)c1c(-c2ccc(C)o2)csc1NC(=O)CSc1nncs1	-0.8%	22.0	7.0	23.1µM*	16.4µM*	-6.0%
CS(=O)(=O)c1ccc(C(=O)Nc2ccc(-c3cn4ccsc4n3)cc2)cc1	/	/	0.2	/	/	/
C[C@H](c1ccccc1)N1C[C@@H](COCc2ccccc2)Oc2cc(N3CC[C@H](N(C)C)C3)ccc2S1(=O)=O	/	14.5	-4.2	?	16.4µM*	/
CCCCCn1c(=O)[nH]c2cc(C(=O)N3CCN(c4cccc(C)c4)C(C)C3)ccc2c1=O (configuration not stated)	/	/	-12.3	20.6µM*	9.2µM*	/
Cc1ccc(C(C(=O)NC2CCCC2)N(Cc2ccc3c(c2)OCO3)C(=O)Cc2cccs2)cc1 (configuration not stated)	?	-0.5	-8.9	?	?	?
O=C(Nc1cc(Br)ccc1O)c1cnn2c(C(F)F)cc(C3CC3)nc12	-0.7%	6.1	-3.2	-13.1%	16.4µM*	22.9%
COc1ccccc1C=NNC(=O)c1ccncc1	/	16.0	-2.8	-4.9%	-13.5%	/
O=C1c2cccc(OCc3ccc(F)cc3)c2CCN1Cc1ccc(F)cc1	?	-67.8*	-3.0	?	11.6µM*	?
Cc1ncnc2nc[nH]c12	/	/	/	1.78µM*	1.78µM*	/
CN(C)C(=O)c1ccc(CNC(=O)C2CCCC2)cc1	/	/	-8.3	/	/	/
COc1ccc(C2c3c(ncn(CCCO)c3=N)Oc3ccc4ccccc4c32)cc1OC (configuration not stated)	-1.3%	-100.0*	-4.6	14.6µM*	18.4µM*	-20.4%
CCNCC(=O)N1c2ccccc2CCc2ccc(NC(C)=O)cc21	-1.3%	1.5	-1.6	-12.2%	-7.8%	-11.6%
Cc1ccc(NC(=O)CSc2nc(=O)n(Cc3ccccn3)c3c2CCC3)cc1F	/	/	-5.4	?	16.4µM*	/
Cc1ccccc1NC(=O)c1ccc(F)c(S(=O)(=O)N(C)Cc2ccccc2)c1	/	/	5.7	?	20.6µM*	/
COC(=O)c1ccccc1OS(=O)(=O)c1ccc2c(c1)CCC2	/	/	-3.7	/	/	/
CCc1cccc2c(C(=O)O)cc(-c3cccnc3)nc12	/	/	4.3	/	/	/
Cn1c(=O)[nH]c(=O)c2c1nc(Sc1nc3ccccc3s1)n2Cc1ccccc1	?	-4.5	-3.4	8.2µM*	6.51µM*	14.9%
COCCCn1c2nc3ccccc3nc2c2c(=O)n(Cc3ccccc3Cl)cnc21	-1.4%	/	/	/	/	1.4%
Cc1c(C(=O)NCc2ccc3c(c2)OCCO3)sc(=O)n1Cc1ccccc1C#N	/	-15.0	-2.9	?	16.4µM*	/
SMILES	VP16 counter	IL1B secr inh	LDHA block	TDP1 cell CPT	DT40 TDP1 no CPT	RORg inh
Cc1ccc2oc(C(=O)Nc3ccccc3Cl)cc(=O)c2c1	/	/	7.7	/	/	/
COc1ccc(Oc2c(C)oc3cc(OCC(=O)N4CCCCCC4)ccc3c2=O)cc1	/	/	-5.4	/	/	/
COCCn1cnnc1SCc1ccc(F)cc1	/	/	-3.2	/	/	/
COCCCNC(=O)c1ccc(-n2c(-c3ccccc3)cc3c2CCC(C)C3)cc1 (configuration not stated)	/	/	-0.4	?	16.4µM*	/
Nc1c(-c2ccccc2)cnc2c(-c3ccccc3)cnn12	7.08µM*	-10.0	-1.8	-12.3%	?	6.31µM*
FC(F)C(F)(F)Oc1cccc(Nc2nccn3c(-c4cc(C(F)(F)F)cc(C(F)(F)F)c4)cnc23)c1	/	-6.0	-20.8	?	?	/
CCCCOc1ccc2c(=O)c(Oc3ccc(OC)cc3)c(C(F)(F)F)oc2c1	/	/	5.6	/	/	/
O=C(Nc1cccc(Cl)c1)c1c(NC(=O)C(F)(F)F)sc2c1CCCC2	/	/	?	6.51µM*	3.26µM*	/
O=C(N/N=C/c1cccs1)c1cc(C2CC2)nc2ccccc12	17.8µM*	57.9	-8.2	3.66µM*	2.91µM*	10µM*
O=S(=O)(c1ccc(Cl)cc1)c1nnn2c1nc(NC1CCCCC1)c1sccc12	/	/	3.5	?	?	/
CC(C)c1ccc(C2N3CC4(C)CN2CC(c2ccccc2)(C3)C4=O)cc1 (configuration not stated)	/	/	-6.9	?	18.4µM*	/
COc1ccc(C(=O)/C=C2\NCCc3cc(OC)c(OC)cc32)cc1OC	-6.9%	?	6.8	16.4µM*	16.4µM*	-6.3%
CCCOc1ccc(Nc2nc(SC)ncc2C(=O)OCC)cc1	/	/	-1.1	?	25.9µM*	/
COc1ccccc1-c1c(C)nn2c(SCC(=O)NCc3ccccc3)cc(C)nc12	/	/	8.8	/	/	/
Cc1ccsc1CN1CCc2nc(Nc3ccccc3)ncc2C1	/	/	0.9	?	?	/
OC[C@@H]1CCC[C@@H](n2cnc3c(=S)nc[nH]c32)O1	/	/	-2.4	?	-12.3%	/
C/C(CC(=O)Nc1ccc(OCc2ccccc2)cc1)=N\NC(=O)C(=O)Nc1cccc(C)c1	?	?	-1.1	?	9.2µM*	-18.0%
Cc1ccc(NC(=O)c2sc3ncnc(N4CCN(c5ccccn5)CC4)c3c2C)c(C)c1	25.3%	?	-3.4	?	18.4µM*	4.1%
COc1ccc(C(=O)Nc2ccc(-c3nnc4n3CCCCC4)cc2)cc1OC	/	/	-8.9	13µM*	13µM*	/
